# Compound activity: PubChem BioAssay, National Center for Advancing Translational Sciences (NCATS)
# KB-V1 cytotox = KB-V1 MDR subline cytotoxicity. KB-V1 MDR cells viability, CellTiter-Glo, 72 h. Potency, µM (highest dose often 46.1 µM), hits mostly cytotoxic. 400,000 tested, 3.4% active. AID 1347076; also: potency is read from the fitted curve at half-maximal effect; % is scaled to controls: 0 for no effect and ±100 for the full control effect; nearly all actives have a fitted effect of over 60% in size
#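 KB-V1 cells (P-gp-expressing MDR subline of KB-3-1) in phenol-red-free DMEM with 10% FBS were exposed to library compounds over a concentration series for 72 h at 37 degrees C. Viability read by CellTiter-Glo luminescence; concentration-effect curves fitted after normalization.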
# SW480 rereplic = inducers of DNA re-replication in SW480 colon cancer cells; SW480 DNA re-replication, Hoechst DNA content imaging, 48 h; Potency, µM (titrated, usually from 46.1 µM), without a hit: at the highest dose re-replication activation, most hits filed as activators; 340,000 tested, 1.8% active; AID 624297; also: potency is read from the fitted curve at half-maximal effect; % of control where 0% means no effect; nearly all actives have a fitted effect of over 55% in size
#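 Treated cells incubate 48 hr (37 C, 5% CO2), are stained 40 min with Hoechst, and nuclear fluorescence is enumerated; a rise in nuclei with high DNA signal marks re-replication.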
# MCF10A rerep = inducers of DNA re-replication in MCF 10A breast cells. AID 624296. MCF 10A DNA re-replication, Hoechst nuclear intensity, 48 h. Potency, µM (top dose mostly 46.1 µM), for the others: top-dose activity, positive = re-replication, hits mostly activators. 350,000 tested, 2.9% active; also: potency is read from the fitted curve at half-maximal effect; % of control where 0% means no effect; nearly all actives have a fitted effect of over 50% in size
# KCNH2 WT inh = inhibitors of human wildtype KCNH2 potassium channel | Q12809 | 340,000 tested, 0.37% active | activity change, % at 1.84 µM | U2OS, BacMam KCNH2, thallium flux FluxOr; active compounds read low;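 active = maximum activity change below -70%; inconclusive = maximum activity change between -70% and -50%; inactive = maximum activity change above -50%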; also: % is scaled to controls: 0 for no effect and ±100 for the full control effect
# Target sequence (Q12809 whole entry, looked up): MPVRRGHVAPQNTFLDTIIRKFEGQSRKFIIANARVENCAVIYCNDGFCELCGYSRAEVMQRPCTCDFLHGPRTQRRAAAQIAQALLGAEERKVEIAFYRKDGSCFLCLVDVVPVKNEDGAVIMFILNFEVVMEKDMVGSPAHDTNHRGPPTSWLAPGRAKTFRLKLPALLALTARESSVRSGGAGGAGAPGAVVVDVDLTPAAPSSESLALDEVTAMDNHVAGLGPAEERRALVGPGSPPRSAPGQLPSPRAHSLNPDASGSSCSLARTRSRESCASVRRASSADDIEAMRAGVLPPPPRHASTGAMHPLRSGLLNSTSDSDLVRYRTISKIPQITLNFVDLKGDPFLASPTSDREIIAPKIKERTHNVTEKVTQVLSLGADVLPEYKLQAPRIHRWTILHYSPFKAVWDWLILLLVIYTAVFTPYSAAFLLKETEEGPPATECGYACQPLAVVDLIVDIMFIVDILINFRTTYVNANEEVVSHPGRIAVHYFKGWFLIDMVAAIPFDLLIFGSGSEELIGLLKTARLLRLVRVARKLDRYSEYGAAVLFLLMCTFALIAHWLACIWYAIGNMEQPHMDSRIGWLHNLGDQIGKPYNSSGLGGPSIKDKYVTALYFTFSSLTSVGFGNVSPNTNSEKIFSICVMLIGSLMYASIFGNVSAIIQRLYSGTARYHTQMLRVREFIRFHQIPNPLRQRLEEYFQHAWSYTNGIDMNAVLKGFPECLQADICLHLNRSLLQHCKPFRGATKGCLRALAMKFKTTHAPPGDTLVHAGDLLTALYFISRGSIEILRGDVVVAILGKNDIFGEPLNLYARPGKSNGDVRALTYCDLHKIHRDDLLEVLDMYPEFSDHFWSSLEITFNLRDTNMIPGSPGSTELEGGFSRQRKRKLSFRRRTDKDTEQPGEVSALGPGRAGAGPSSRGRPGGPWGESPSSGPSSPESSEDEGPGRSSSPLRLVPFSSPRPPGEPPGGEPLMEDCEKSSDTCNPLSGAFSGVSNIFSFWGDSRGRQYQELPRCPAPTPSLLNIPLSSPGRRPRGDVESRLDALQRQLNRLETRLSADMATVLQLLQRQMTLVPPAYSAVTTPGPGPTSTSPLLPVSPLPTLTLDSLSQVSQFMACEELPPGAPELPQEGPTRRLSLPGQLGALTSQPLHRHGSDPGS
#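 U2OS cells transduced with wild-type KCNH2 virus are loaded with FluxOr dye for 45 min, and thallium flux is measured in kinetic reads before and after stimulation buffer. Rate constants are normalized to DMSO controls.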
# KCNH2 3.1 block = inhibitors of human KCNH2 3.1 potassium channel isoform | U2OS KCNH2 3.1, thallium flux FluxOr; active compounds read low | activity change, % (tested at about 1.8 µM) | 340,000 tested, 0.95% active;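 active = maximum activity change below -70%; inconclusive = maximum activity change from -70% to -50%; inactive = maximum activity change above -50%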;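 also: thallium influx rate constant from kinetic fluorescence after stimulation buffer; % is scaled to controls: 0 for no effect and ±100 for the full control effect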
#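 Kinetic fluorescence (2 min after stimulation buffer) measures Tl+ influx through KCNH2 3.1 expressed by viral transduction in U2OS cells; the rate constant is normalized against DMSO controls serving as positive and negative references.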
# KB-3-1 cytotox = KB-3-1 parental cell cytotoxicity | Potency, µM (doses to about 46.1 µM), actives largely listed as cytotoxic | KB-3-1 viability, CellTiter-Glo ATP luminescence, 72 h | AID 1347075 | 400,000 tested, 1.4% active; also: potency is read from the fitted curve at half-maximal effect; % is scaled to controls: 0 for no effect and ±100 for the full control effect; nearly all actives have a fitted effect of over 60% in size
#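 72 h, 37 °C compound treatment of KB-3-1 parental cells; CellTiter-Glo added, 10 min, luminescence read. Data corrected against DMSO-only plates and normalized before curve fitting.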
# * marks the source's active call; other numbers are inactive results; i = inactive; u = inconclusive; x = no result given; [ ] = remark or other dose. Sampled rows, rich in hits. Any-hit rate of the full collection: about 7.6%. Unless noted, calls follow the shape of the dose curve; as a rule, active = well fitted curve in the direction sought with a large enough effect; inconclusive = small, poorly fitted or top-dose-only effect, or another doubt; inactive = no such curve, though single readings can be large; an effect the other way counts as inactive or inconclusive.
SMILES,KB-V1 cytotox,SW480 rereplic,MCF10A rerep,KCNH2 WT inh,KCNH2 3.1 block,KB-3-1 cytotox
O=C(NCCc1ccc(F)cc1)C(=O)NCC1CCCN1S(=O)(=O)c1ccccc1 (centres undefined),5.8µM*,u,u,-3,-9,18µM*
COc1ccc(NC(=S)N/N=C/c2cccn2Cc2ccc(F)cc2)cc1,i,13%,19%,-1,-19,i
CCC1(OC(=O)CN(C)C)C(=O)OCc2c1cc1n(c2=O)Cc2cc3c(N)cccc3nc2-1 (centres undefined),2.9µM*,u,18%,10,19,u
O=C(Nc1cc([N+](=O)[O-])ccc1Cl)C(Sc1ccccc1)c1ccccc1 (centres undefined),15µM*,-3%,-5%,-2,-9,i
CCCCN1C=C(C(=O)OC)C(c2ccccc2Cl)C(C(=O)OC)=C1,i,u,7.3µM*,-17,-13,i
Cc1cc(C)nc(N2CCC(C(=O)NCc3ccccc3F)CC2)n1,i,-3%,-2%,0,-12,i
CC(NC(=O)C(=O)N1CCOCC1)C(c1cccs1)N1CCN(c2ccccc2F)CC1 (centres undefined),i,2%,1%,1,-122*,i
O=C(CSc1ncn(-c2ccccc2)n1)Nc1nc2c(s1)CCCC2,i,8%,5%,-4,0,i
O=C(NCCCN1CCOCC1)c1cccc(S(=O)(=O)N2CCN(c3ccccc3)CC2)c1,i,-16%,16%,3,-2,i
COc1c(OC(C)=O)ccc(/C=C/c2ccc3ccccc3n2)c1[N+](=O)[O-],i,0%,u,-3,-77*,i
COc1ccccc1NS(=O)(=O)c1cc(NC(=O)CNC(=O)c2cc(C)cc(C)c2)ccc1C,18µM*,u,6%,-2,-7,i
O=C(Nc1ccccc1)c1snc2c(=O)[nH]cnc12,4.1µM*,-121%,-3%,-5,8,u
Cc1ccc(S(=O)(=O)N2CCN(S(=O)(=O)c3c(C)n[nH]c3C)CC2)cc1C,i,-25%,0%,21,10,i
Cc1ccc(S(=O)(=O)Nc2cc3c(cc2Cl)n(C)c(=O)c(=O)n3C)cc1,i,x,x,x,x,i
CCOc1ccc2nc(SCC(=O)c3ccc(O)cc3O)sc2c1,i,-5%,u,14,-5,i
O=C(Nc1cccc(S(=O)(=O)N2CCCCC2)c1)c1ccc(S(=O)(=O)C(F)F)cc1,7.3µM*,-3%,2%,12,-2,u
Cc1ccccc1OCCNc1ccc(C(F)(F)F)cc1[N+](=O)[O-],u,-11%,17%,4,4,16µM*
CCOC(=O)CCNC(=O)N1CCN(S(=O)(=O)c2ccc3c(ccn3C)c2)CC1,i,x,x,x,x,i
CCOC(=O)C1=C(CSc2nc3ccccc3s2)NC(=O)NC1c1cc(C)ccc1C (centres undefined),i,18µM*,u,-3,-7,i
O=C(COC(=O)CCC1CCCC1)Nc1ccc(Cl)cc1F,i,23µM*,-6%,-4,-5,i
Cc1ccc(/C=C2\SC(=S)N(CCCC(=O)Nc3cccnc3)C2=O)cc1,23µM*,u,u,4,2,u
C=CCN1C(=O)c2ccc(C(=O)N(C)CC(=O)Nc3cccc(F)c3)cc2C1=O,i,0%,-1%,16,4,i
CCOC(=O)c1c(-c2ccccc2)csc1NC(=O)/C(C#N)=C/c1ccc(O)c(OC)c1,i,u,21µM*,-3,-2,i
Cc1ccc(-c2csc(N(C)C(=O)c3c(C)nn(-c4ccccc4)c3Cl)n2)cc1,u,-5%,5.8µM*,-4,-7,i
Cn1c(=O)c2c(nc(CN3CCc4ccccc4C3)n2Cc2ccccc2)n(C)c1=O,i,-1%,u,8,2,12µM*
SMILES,KB-V1 cytotox,SW480 rereplic,MCF10A rerep,KCNH2 WT inh,KCNH2 3.1 block,KB-3-1 cytotox
COc1cc2cc(c1Cl)N(C)C(=O)CC(OC(=O)C(C)N(C)C(C)=O)C1(C)OC1C(C)C1CC(O)(NC(=O)O1)C(OC)C=CC=C(C)C2 (centres undefined),0.46µM*,u,u,-13,29,u
CCCCCc1c(-c2ccccc2OC)ncn1CCc1ccccc1OC,12µM*,x,x,x,x,23µM*
O=C(COc1ccc(Cl)cc1)N1CCN(c2ccc([N+](=O)[O-])c(N3CCOCC3)c2)CC1,16µM*,-8%,-2%,14,-81*,i
COc1ccc(OC)c(-c2noc(N3CCN(c4ccc(Cl)cc4)CC3)n2)c1,i,x,x,x,x,i
CCc1cccc(CC)c1NC(=S)NCCc1c(C)[nH]c2ccc(C)cc12,5.8µM*,15µM*,u,-5,u,6.5µM*
CC1=NN(C(=O)Cn2nc([N+](=O)[O-])cc2C)C(O)(C(F)(F)F)C1 (centres undefined),i,-1%,2%,8,-1,i
O=C1c2[nH]nc(-c3ccccc3O)c2C(c2ccc(F)cc2)N1Cc1ccco1 (centres undefined),6.5µM*,u,u,-13,-10,u
CCCCCCn1c(=O)n2n(c1=O)C[C@]1(OC(=O)NCc3ccccc3)CN(S(=O)(=O)c3ccc(C)cc3)C[C@]1(O)C2,i,x,x,10,0,u
COc1cccc(S(=O)(=O)NCC(=O)Nc2ccc(C(C)(C)C)cc2)c1,16µM*,-5%,1%,-7,-7,i
COc1ccccc1NC(=O)CN1CCN(CC(=O)Nc2ccc(Cl)c(C(F)(F)F)c2)CC1,u,1%,u,13,-26,u
COc1ccc(-c2c(C)c3ccc(O)cc3oc2=O)cc1,i,-15%,19%,-13,11,i
COC(=O)C[C@@H]1C=C[C@H](NS(=O)(=O)c2cccc(F)c2)[C@@H](CO)O1,i,x,x,x,x,i
O=C(Nc1ccc([N+](=O)[O-])cc1)c1cc(-c2ccccn2)nc2c(Cl)cccc12,i,u,-2%,-1,-2,i
Cc1c(C(=O)NCCS(=O)(=O)N2CCN(c3ccccc3F)CC2)cccc1[N+](=O)[O-],u,u,u,7,-19,23µM*
CCCNC(=O)N1[C@H](c2cccs2)[C@@H](C)C(=O)[C@@H](C)[C@@H]1c1cccs1,i,x,x,x,x,i
CC(C)(C)Nc1ncnc2sc(-c3ccccc3)cc12,i,u,18µM*,0,-1,u
O=C(CN1C(=O)C2CC=CCC2C1=O)OCC(=O)c1ccc(Cl)c([N+](=O)[O-])c1 (centres undefined),u,u,23µM*,-29,8,i
CCOc1ccc(C(=O)Nc2ccc(NC(=O)c3cccs3)cc2)cc1[N+](=O)[O-],i,-2%,-1%,-81*,-99*,i
Cc1ccc(S(=O)(=O)N2CC(C(=O)O)Oc3ccccc32)cc1 (centres undefined),u,-2%,0%,16,11,i
O=C(Nc1ccc(OCC(F)(F)C(F)F)c(C(F)(F)F)c1)c1ccccc1,u,-4%,u,0,1,i
